In article PMC4336329 (PLoS ONE, 2015):
Among all 310,000 compounds or so, about 14,000 (4.5%) showed an effect of 50% or more. Effects have a minus sign here. What follows is part of a selection rich in strong results, with near analogues and random picks from the rest.

Target: human ether-à-go-go-related gene (hERG) potassium channel (human, UniProt Q12809)
Assay: primary screen, population patch clamp on CHO cells stably expressing hERG; higher = less effect of the substance
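Note: peak tail current of the secondary pulse compared with the same well before compound.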

human ether-à-go-go-related gene (hERG) potassium channel, sequence (Q12809 whole entry, looked up): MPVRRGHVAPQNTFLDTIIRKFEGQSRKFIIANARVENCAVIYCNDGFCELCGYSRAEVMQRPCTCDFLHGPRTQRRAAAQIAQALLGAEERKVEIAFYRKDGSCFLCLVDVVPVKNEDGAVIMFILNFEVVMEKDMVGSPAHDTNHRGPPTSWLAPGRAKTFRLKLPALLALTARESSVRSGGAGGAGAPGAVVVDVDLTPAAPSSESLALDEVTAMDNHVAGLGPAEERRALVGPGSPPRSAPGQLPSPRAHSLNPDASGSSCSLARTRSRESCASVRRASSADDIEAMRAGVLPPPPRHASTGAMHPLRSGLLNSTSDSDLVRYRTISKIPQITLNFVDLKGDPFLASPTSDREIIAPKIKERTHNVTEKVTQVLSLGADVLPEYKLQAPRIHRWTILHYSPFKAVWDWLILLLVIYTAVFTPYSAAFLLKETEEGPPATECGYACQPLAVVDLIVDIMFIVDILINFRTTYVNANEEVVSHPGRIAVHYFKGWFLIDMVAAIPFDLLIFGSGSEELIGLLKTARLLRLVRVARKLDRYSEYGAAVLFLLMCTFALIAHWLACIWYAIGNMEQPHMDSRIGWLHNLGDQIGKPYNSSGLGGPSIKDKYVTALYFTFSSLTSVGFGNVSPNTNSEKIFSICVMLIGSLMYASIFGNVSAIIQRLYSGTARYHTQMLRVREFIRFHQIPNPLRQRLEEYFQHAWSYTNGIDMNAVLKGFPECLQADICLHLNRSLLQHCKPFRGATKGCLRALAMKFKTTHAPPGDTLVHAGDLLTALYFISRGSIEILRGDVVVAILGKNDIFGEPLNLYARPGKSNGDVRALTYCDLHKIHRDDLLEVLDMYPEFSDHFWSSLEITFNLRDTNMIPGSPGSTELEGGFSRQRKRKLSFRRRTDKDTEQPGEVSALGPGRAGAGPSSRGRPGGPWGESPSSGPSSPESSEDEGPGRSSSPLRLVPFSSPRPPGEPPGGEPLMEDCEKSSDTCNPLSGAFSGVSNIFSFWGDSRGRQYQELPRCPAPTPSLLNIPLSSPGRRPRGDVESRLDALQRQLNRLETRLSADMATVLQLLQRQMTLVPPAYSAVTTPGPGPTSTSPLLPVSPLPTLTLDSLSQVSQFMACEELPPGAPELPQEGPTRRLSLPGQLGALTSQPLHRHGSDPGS

SMILES | hERG current change (%, negative = inhibition) at 10uM [%]
O=C(CSc1nnc(CNC(=O)c2ccccc2F)o1)NCc1ccccc1 | -7.93
Cc1cc(NC(=O)C(Cl)c2ccccc2)no1 (stereo not shown) | -0.0237
O=C(Cc1sc(-c2ccccc2Cl)nc1-c1ccccc1)Nc1ccccc1 | 11.3
Cc1[nH]c2ccc(Br)cc2c(=O)c1CN1CCCCCC1 | -64.3
O=C(c1ccccc1)c1cccn1CC(=O)N1CCCCCC1 | 5.2
COc1ccc(Cl)cc1NC(=O)c1noc(C)c1[N+](=O)[O-] | -29.5
O=C(c1ccc2c(c1)OCO2)C1CCCN(Cc2ccccc2OC(F)F)C1 (stereo not shown) | -58.8
Cc1ccc(C(=O)Nc2ncc(Cc3ccc(F)cc3)s2)o1 | -2.85
CC(C)N(CC#CC(O)(c1ccccc1)c1ccccc1)CCO | -28.1
COc1ccc(OC)c(S(=O)(=O)NC2CCN(Cc3ccccc3)CC2)c1 | -4.92
COc1ccc(N2CCN(CCCNC(=O)CC3Oc4ccc(C)cc4NC3=O)CC2)cc1 (stereo not shown) | -55.5
O=C(Nc1ccc(F)c(Cl)c1)c1ccccc1 | 0.672
Cc1cc(C)cc(NC(=O)[C@H](NC(=O)[C@@H]2Cc3ccccc3CN2)c2ccccc2)c1 | -0.0454
CN1CCN(c2ccc(S(=O)(=O)N3CCCCC3)cc2NC(=O)c2ccc3ccccc3c2)CC1 | -40.4
O=C(c1ccccc1)c1ccc2c(c1)OCCCO2 | -5.56
N=c1c(S(=O)(=O)c2ccc(Br)cc2)cc2c(=O)n3ccccc3nc2n1C1CCCC1 | 9.15
Cc1ccc(S(=O)(=O)N2CCN(C(=O)c3ccccn3)CC2)c(C)c1 | 20.1
COC(C(=O)Nc1ccnn1C1CCN(Cc2ccc(C)s2)CC1)c1ccccc1 (stereo not shown) | -50.8
O=C(NCc1ccco1)c1ccc(S(=O)(=O)c2cccc(S(=O)(=O)N3CCOCC3)c2)cc1 | 2.58
COc1ccc(NC(=O)NC2CC3CCCC(C2)N3Cc2ccccc2)cc1 (stereo not shown) | -50.1
C=CCn1c(SCC(=O)c2ccc(OC)cc2)nnc1-c1cc2cccc(OC)c2o1 | 25.8
CC1CC(C)CN(c2nc(NCc3ccco3)nc(N)c2[N+](=O)[O-])C1 (stereo not shown) | -27.4

SMILES | hERG current change (%, negative = inhibition) at 10uM [%]
O=S(=O)(c1ccc(N2CCOCC2)c(Cl)c1)N1CCOCC1 | 15.5
COc1ccc(OC)c(NC(=O)NCCc2cccc(Cl)c2)c1 | 10.1
O=C(COc1ccccc1-c1ccccc1)N/N=C/c1ccncc1 | -26.2
Cc1nnc(SC(C)C(=O)Nc2ncc(Cl)cc2Cl)n1Cc1ccccc1 (stereo not shown) | -67.8
CC(C)(C)c1ccc(C(=O)N2CCNC(=O)C2CC(=O)Nc2ccc(F)cc2)cc1 (stereo not shown) | 13.9
COc1ccc(CC(=O)N(Cc2ccccc2)c2ccccc2)cc1S(=O)(=O)N1CCOCC1 | 1.07
O=C(N/N=C/C(Br)=C/c1ccccc1)c1ccccc1F | -38.5
CC(=O)c1ccc(NC(=O)CN(C)CC(=O)Nc2cccc(F)c2)cc1 | -18.5
CCOC(=O)COn1c(=O)c(-c2ccc(OC)cc2)[n+]([O-])c2ccccc21 | -1.13
CN(C)CCCN(C(=O)c1ccc(S(=O)(=O)N(C)C)cc1)c1nc2cc3c(cc2s1)OCO3.Cl | 15.5
COC(=O)Nc1ccc(S(=O)(=O)N2CCC(Cc3ccccc3)CC2)cc1 | 1.4
CC(=O)Nc1nc(NC(=O)/C=C/c2ccccc2)n(-c2ccccc2)n1 | -1.34
O=C(CN1C(=O)c2cccc3cccc(c23)C1=O)N1CCCCC1 | 0.0571
CCCC(=O)Nc1ccc(NC(=O)c2ccccn2)cn1 | -8.57
O=c1c2[nH]c3ccc(F)cc3c2ncn1CCCN1CCOCC1 | -31.3
CCOC(=O)CNC(=O)CN1CCC(c2nc3ccccc3[nH]2)CC1 | 13.7
Cl.O=C1CC[C@@]2(O)[C@H]3Cc4ccc(O)c5c4[C@@]2(CCN3CC2CC2)[C@H]1O5 | 0.91
COc1ccc(S(=O)(=O)NCC(c2ccc(C)cc2)N2CCN(C)CC2)cc1OC (stereo not shown) | -25.6
CN(C)CCN(Cc1ccccc1)c1ccnc(N(C)C)c1C#N | -26.7
c1ccc(N(c2ccccc2)c2nc(-n3ccnc3)nc(-n3ccnc3)n2)cc1 | -24.2
COc1ccc(OC)c(-c2cc(C(=O)N/N=C(\C)c3cccnc3)c3ccccc3n2)c1 | -65.5
COc1ccc(C2c3[nH]c4ccccc4c3CCN2Cc2cccn2-c2ncccn2)cc1C (stereo not shown) | -52

SMILES | hERG current change (%, negative = inhibition) at 10uM [%]
Cc1cc(C(=O)C(=O)N(C)C)c(C)n1-c1ccc(Cl)c(Cl)c1 | -28.9
COc1cc(C)c(CN2CCN(C(C)C(=O)NC(C)c3ccccc3)CC2)cc1OC (stereo not shown) | -18.3
CCc1ccccc1NC(=O)Cn1nnc(C(=O)NCc2cccs2)c1N | 13.8
O=C(C(Cc1ccccc1)n1cccc1)N1CCCCC1 (stereo not shown) | 2.03
CN(C)S(=O)(=O)c1ccc(N2CCCC2)c(C(=O)N2CCN(S(=O)(=O)c3cccc(F)c3)CC2)c1 | -10.7
CCn1cc(CN(C)S(=O)(=O)c2ccc3ccccc3c2)c(C)n1 | -1.17
COC(=O)c1[nH]c2ccccc2c1NC(=O)C(C)N1CCOCC1 (stereo not shown) | 9.7
COc1cccc(NC(=S)N(CCCN2CCCC2)Cc2ccco2)c1 | -46.3
N#C/C(=C\c1cccnc1)c1ccc([N+](=O)[O-])cc1 | -56.3
O=C(CSc1nc(=O)n(CCCN2CCOCC2)c2c1CCC2)Nc1ccc(F)cc1 | -39.5
Cc1ccc(S(=O)(=O)NN=C2CCC(C(C)(C)C)CC2)cc1[N+](=O)[O-] (stereo not shown) | -8.37
Cn1c(=O)c2c(nc(CN3CCc4ccccc4C3)n2Cc2ccc(Cl)cc2)n(C)c1=O | 0.125
COc1cccc(-c2cccc(NC(=O)C3CCN(CC4CCOC4)CC3)c2)c1 (stereo not shown) | -53.2
Cn1c(O)c(C=NCCN2CCN(C(=O)Nc3ccccc3)CC2)c(=O)n(C)c1=O | 13.1
O=C(Nc1ccc(O)cc1C(=O)O)c1ccc2c(c1)C(=O)N(Cc1ccco1)C2=O | -16.8
Cc1cc(C)c2c(=O)n(CC(=O)NCCCN3CCN(c4ccccc4F)CC3)sc2n1 | -55.3
Cn1c(=O)c2c(nc(N3CCN(c4ccc([N+](=O)[O-])cc4)CC3)n2C)n(C)c1=O | -76.2
CCOC(=O)C1CCCN(C2=NC(=O)/C(=C/c3ccc(OC)cc3OC)S2)C1 (stereo not shown) | -52.6
COc1nc2ccccc2nc1N1CCN(c2ccc(F)cc2)CC1 | 17.5
Cc1ccc(CSc2[nH]c(=O)ncc2C)cc1 | 10.7
CCCCOc1ccc(C(=O)N/C(=C/C=C/c2ccccc2)C(=O)O)cc1 | 19.8
COc1ccc(-n2c(SCc3nnc(-c4ccccc4)o3)nnc2-c2ccccc2)cc1 | -29.5

SMILES | hERG current change (%, negative = inhibition) at 10uM [%]
Cn1cnc2cc(NCc3ccc(Cl)cc3)ccc21 | -18.3
CCOc1ccccc1NC(=O)c1cccc2c1C(=O)N(C1CCCCC1)C2 | 9.57
Cc1ccc(-n2nnc3c(=O)n(CC(=O)N4CCOCC4)cnc32)cc1 | -3.25
COC(=O)C(C)Sc1nc2c(c(=O)[nH]c(=O)n2C)n1CCC(C)C (stereo not shown) | -24.6
O=C(c1ccsc1)N1CCCC(N2CCN(c3cccc(C(F)(F)F)c3)CC2)C1 (stereo not shown) | -64.2
COc1ccccc1C(CNC(=O)CSc1ccc2ccccc2c1)N(C)C (stereo not shown) | -34.9
O=C(O)CCC(=O)N1CCN(c2nc(-c3ccccc3)c3cc(Br)ccc3n2)CC1 | 3.79
Cc1cc(CN2CCC(n3nccc3NC(=O)c3ccccc3C)CC2)n[nH]1 | -38
CCOC(=O)c1cc(NC(=O)c2ccc(C)cc2)c(=O)oc1C(F)(F)F | -2.5
O=C(Nc1ccc(Cl)c(C(F)(F)F)c1)NC1CC2CCCC(C1)N2C1CC1 (stereo not shown) | -10.1
O=C(CNC(=O)c1ccc2c(c1)OCO2)N/N=C/c1cc(Br)ccc1O | 20.1
COC(=O)c1ccc(N2CCOCC2)c(F)c1 | 9.09
Cc1c(NC(=O)OCCNC(=O)COc2ccc(Cl)cc2Cl)sc(=S)n1C | -5.51
COc1ccc(C2/C(=C(/O)c3ccccc3)C(=O)C(=O)N2CCO)cc1 (stereo not shown) | -21.1
Cn1c(CN2CCN(C(=O)c3ccco3)CC2)nc2cc([N+](=O)[O-])ccc21 | -60
COc1ccc(CC(=O)NCC2CCCN(Cc3cc(OC)cc(OC)c3)C2)cc1 (stereo not shown) | -21
Cc1ccc(S(=O)(=O)N(C)C)cc1NC(=O)C(C)Sc1ccccc1 (stereo not shown) | -6.74
Cc1cccc(-c2oc3ccc(-c4ccc5c(c4)OCO5)cc3c2C(=O)OCc2ccc(O)cc2)c1 | 6.27
CN1CCN(c2ccc(S(=O)(=O)N3CCCCC3)cc2NC(=O)c2cccc([N+](=O)[O-])c2)CC1 | -65.8
